These results are taken from PubChem BioAssay (Tox21).

Experiment [1] addresses Progesterone receptor (Homo sapiens) (UniProt P06401). Nature of the experiment: qHTS assay to identify small molecule antagonists of the progesterone receptor (PR) signaling pathway (AID 1346795; active means well fitted inhibition curve with a large enough effect in the signal ratio in the repeat runs, not every such curve was filed as active; the % refers to the signal ratio; further: potency means the concentration at half of the fitted maximal effect). The conditions noted are these: PR-UAS-bla HEK293T, beta-lactamase FRET ratio, 16 h; series mostly up to 92.4 µM. In short, it runs like this: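 Inhibition of R5020-induced (1 nM final) beta-lactamase reporter signal in PR-UAS-bla HEK293T cells was scored by FRET fluorescence after overnight (16 hr) compound treatment.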

The nature of experiment [2]: qHTS assay to identify small molecule antagonists of the progesterone receptor (PR) signaling pathway - cell viability counter screen (AID 1346798). Further: nearly all actives have a fitted effect of over 50% in size. Further: potency means the concentration at half of the fitted maximal effect. To be noted: PR-UAS-bla HEK293T viability, CellTiter-Glo luminescence, 16 h; series mostly up to 92.4 µM. An outline of the steps: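 ATP content as viability readout: CellTiter-Glo luminescence, 30 min room temperature, in PR-UAS-bla HEK293T cells after 16 hr compound/R5020 treatment at 37C and 5% CO2.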

A short description of experiment [3]: qHTS assay to identify small molecule agonists of the progesterone receptor (PR) signaling pathway - cell viability counter screen (AID 1346799; calls by dose curve; further: potency means the concentration at half of the fitted maximal effect; nearly all actives have a fitted effect of over 45% in size). The conditions noted are these: PR-UAS-bla HEK293T viability, CellTiter-Glo luminescence, 16 h; series mostly up to 92.4 µM. In short, it runs like this: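 Cytotoxicity in PR-bla HEK293T cells: 16 h compound, 37C; CellTiter-Glo added post-FRET read; luminescence after 30 min RT.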

A short description of experiment [4]: qHTS assay to identify small molecule antagonists of the TGF-beta/Smad signaling pathway - cell viability counter screen (AID 1346824). Further: on the % scale 0 is the no-effect control and ±100 the full control effect; nearly all actives have a fitted effect of over 50% in size. The conditions noted are these: SBE-bla HEK293T viability, CellTiter-Glo luminescence; series mostly up to 76.8 µM. An outline of the steps: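 Cytotoxicity counter-screen run in the same wells as the beta-lactamase Smad reporter read: CellTiter-Glo luminescence after 30 min at room temperature. HEK 293T SBE-bla cells had 5 hr compound exposure at 37 C with TGF-beta1 (0.25 ng/mL stock).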

The nature of experiment [5]: qHTS assay to identify small molecule agonists of the TGF-beta/Smad signaling pathway - cell viability counter screen (AID 1346829). Further: top concentration of the series differs between compounds; on the % scale 0 is the no-effect control and ±100 the full control effect; nearly all actives have a fitted effect of over 45% in size. To be noted: SBE-bla HEK293T viability, CellTiter-Glo luminescence, 5 h; series mostly up to 76.8 µM. An outline of the steps: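 Cytotoxicity counter screen: CellTiter-Glo luminescence (30 min, room temperature) measured in the SBE-bla HEK 293T reporter wells after 5 hr compound treatment at 37 C and the 2 hr substrate step.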

In experiment [6] the target is Thyrotropin-releasing hormone receptor (Homo sapiens) (UniProt P34981). The experiment in a line: qHTS assay to identify small molecule antagonists of the thyrotropin-releasing hormone receptor (TRHR) signaling pathway (AID 1346877; active means well fitted inhibition curve with a large enough effect in the repeat runs, not every such curve was filed as active; further: on the % scale 0 is the no-effect control and ±100 the full control effect). To be noted: TRHR-HEK293, TRH-induced calcium fluorescence, antagonist mode; series mostly up to 51.3 µM. An outline of the steps:
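Antagonist mode: after a 5 min room-temperature compound exposure, cells were stimulated with 1 nM (final) TRH. Dye-loaded TRHR-HEK293 cells were used, and calcium-dependent fluorescence was followed for 3 min, with 15-point titrations run in triplicate.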

For experiment [7] the target is unchanged. Nature of the experiment: qHTS assay to identify small molecule agonists of the thyrotropin-releasing hormone receptor (TRHR) signaling pathway (AID 1346891; calls by dose curve;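 further: HEK293 cells expressing TRHR with calcium dye readout; on the % scale 0 is the no-effect control and ±100 the full control effect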). To be noted: TRHR-HEK293 calcium fluorescence, agonist mode; series mostly up to 57.6 µM. In short, it runs like this:
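In 1536-format, 1500 TRHR-Hek293 cells per well grew 18 h, took up calcium dye for 2 h at 37 °C, received compound, and were read kinetically; 15-point titrations, triplicates.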

Experiment [8] in a line: Caspase-3/7 induction in HepG2 cells by small molecules, qHTS assay (AID 1346978). Further: nearly all actives have a fitted effect of over 15% in size. Further: potency means the concentration at half of the fitted maximal effect. On caspase activation: on the % scale 0 is the no-effect control and ±100 the full control effect. The conditions noted are these: HepG2 caspase-3/7 activation, Caspase-Glo luminescence, 17 h; series mostly up to 92.4 µM. An outline of the steps:
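Caspase-3/7 induction was measured by Caspase-Glo 3/7 luminescence (30 min, room temperature) after a 17 hr compound exposure of wild-type HepG2 cells seeded at 2,000 per well and pre-incubated 5 hr.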

Experiment [9] in a line: qHTS assay to identify small molecule agonists of the TGF-beta/Smad signaling pathway (AID 1346859; active means well fitted activation curve with a large enough effect in the signal ratio in the repeat runs, not every such curve was filed as active; the % refers to the signal ratio; further: on the % scale 0 is the no-effect control and ±100 the full control effect). To be noted: SBE-bla HEK293T, TGF-beta/Smad beta-lactamase reporter, 5 h; series mostly up to 76.8 µM. An outline of the steps:
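Stable Smad binding element-beta-lactamase HEK 293T cells; 5 hr compound exposure at 37 C under 5% CO2; 2 hr room-temperature substrate step; fluorescence excited at 405 nm, collected at 460 nm and 530 nm.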

Experiment [10] is described as follows: Human pregnane X receptor (PXR) small molecule agonists, qHTS cell viability counter screen (AID 1346977). Further: nearly all actives have a fitted effect of over 50% in size. Further: potency means the concentration at half of the fitted maximal effect. To be noted: PXR-Luc HepG2 viability, CellTiter-Fluor, 24 h; series mostly up to 92.4 µM. An outline of the steps: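 Readout is CellTiter-Fluor fluorescence from PXR-Luc HepG2 cells. Plated cells rested 5hr, then were treated with compounds for 24hr at 37C and 5% CO2, with reagent present during the last hour.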

A number with no mark means an inactive call. Records with an inconclusive call do not appear. Calls of active or inactive are those of the source. Unless noted, the call rests on the fitted dose curve; in most records, active means well fitted curve in the direction sought with a large enough effect in the repeat runs; inconclusive means weak or mixed curves; inactive means no such curve, though single readings can be large; an effect the other way counts as inactive or inconclusive.

Chain of Progesterone receptor (Homo sapiens) (P06401 whole entry, looked up): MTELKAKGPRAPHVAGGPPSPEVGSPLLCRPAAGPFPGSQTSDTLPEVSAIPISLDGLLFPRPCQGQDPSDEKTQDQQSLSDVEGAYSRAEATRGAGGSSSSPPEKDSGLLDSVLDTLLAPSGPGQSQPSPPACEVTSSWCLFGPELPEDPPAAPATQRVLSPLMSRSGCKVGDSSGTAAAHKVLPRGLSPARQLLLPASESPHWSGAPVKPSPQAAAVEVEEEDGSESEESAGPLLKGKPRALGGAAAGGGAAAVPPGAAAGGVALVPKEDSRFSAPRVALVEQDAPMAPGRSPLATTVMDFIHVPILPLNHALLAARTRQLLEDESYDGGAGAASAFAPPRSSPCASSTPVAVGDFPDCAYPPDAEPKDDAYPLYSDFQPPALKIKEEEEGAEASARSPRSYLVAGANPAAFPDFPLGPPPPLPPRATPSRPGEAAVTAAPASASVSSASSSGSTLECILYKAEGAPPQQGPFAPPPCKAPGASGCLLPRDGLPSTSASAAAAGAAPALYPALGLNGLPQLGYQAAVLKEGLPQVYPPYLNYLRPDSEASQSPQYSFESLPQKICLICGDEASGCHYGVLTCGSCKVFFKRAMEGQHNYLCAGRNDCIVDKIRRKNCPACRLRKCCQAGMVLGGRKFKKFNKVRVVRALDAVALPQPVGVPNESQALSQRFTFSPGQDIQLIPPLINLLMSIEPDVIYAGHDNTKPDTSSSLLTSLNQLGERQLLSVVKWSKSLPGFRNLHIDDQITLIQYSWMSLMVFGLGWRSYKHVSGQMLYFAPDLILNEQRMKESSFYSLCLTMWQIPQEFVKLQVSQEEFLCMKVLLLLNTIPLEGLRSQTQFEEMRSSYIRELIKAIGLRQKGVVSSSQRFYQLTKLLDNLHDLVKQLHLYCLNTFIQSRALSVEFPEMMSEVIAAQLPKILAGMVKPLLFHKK
Chain of Thyrotropin-releasing hormone receptor (Homo sapiens) (P34981 whole entry, looked up): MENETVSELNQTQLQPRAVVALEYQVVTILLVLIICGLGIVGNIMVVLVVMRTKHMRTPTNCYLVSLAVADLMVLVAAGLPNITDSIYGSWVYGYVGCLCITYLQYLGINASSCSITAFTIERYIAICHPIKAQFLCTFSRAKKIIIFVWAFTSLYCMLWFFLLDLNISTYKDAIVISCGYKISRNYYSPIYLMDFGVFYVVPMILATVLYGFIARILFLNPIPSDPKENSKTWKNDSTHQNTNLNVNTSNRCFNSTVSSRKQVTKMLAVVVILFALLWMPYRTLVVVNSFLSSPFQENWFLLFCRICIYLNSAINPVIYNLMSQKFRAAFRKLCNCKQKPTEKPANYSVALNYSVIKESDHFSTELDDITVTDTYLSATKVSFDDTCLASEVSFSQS

Take `Clc1ccc(C(Cn2ccnc2)OCc2ccsc2Cl)c(Cl)c1` (stereo not given): the values for the Potency in experiment [1], in [2] and in experiment [3] were 3.35 µM (active), 6.68 µM (active) and 8.41 µM (active), respectively. Further, the Potency result in [4], in [5], in experiment [6], in experiment [7] and in [8] was “inactive” throughout.

Take `CNC(=S)NN`: the Potency was 8.63 µM (active) in experiment [1], 13.7 µM (active) in [2], 12.2 µM (active) in experiment [10] and 61.1 µM (active) in [8]. The Potency result in experiment [4], in experiment [5] and in experiment [9] was “inactive” each time.

In the case of `C/C=C/C(=O)C1=C(C)CCCC1(C)C`, the Potency entry in experiment [1], in experiment [2], in experiment [4], in experiment [5], in [6] and in experiment [7] was “inactive” each time. Besides, the Potency result in [10] and in experiment [8] was “inactive” in each case.

Take `CN1[C@@H]2CC[C@@H]1CC(OC(=O)C(CO)c1ccccc1)C2` (stereo not given in full): the Potency result in experiment [1], in experiment [2], in experiment [4], in experiment [5], in experiment [9] and in experiment [10] was “inactive” each time. Moreover, the Potency result in experiment [8] was “inactive”.

Consider `CC(C)=CCCC(C)O` (stereo not given), for which the Potency result in experiment [1], in [2], in [4], in experiment [5], in experiment [9] and in [10] was “inactive” in each case. Also, the Potency result in experiment [8] is “inactive”.

As to `Cc1ccc(CCn2c3c(c4cc(Cl)ccc42)CN(C)CC3)cn1`, the Potency entry in experiment [1], in [4], in experiment [5], in experiment [9], in experiment [7] and in [8] was “inactive” throughout. Also, the Potency in experiment [2] was 26.6 µM (active).

Regarding `CC1(C)COCN1`, the Potency result in experiment [1], in [2], in experiment [4], in experiment [5], in [9] and in experiment [6] was “inactive” each time. Moreover, the Potency result in [7], in [10] and in experiment [8] was “inactive” each time.

With `CCCCN(C)C`, the Potency entry in experiment [1], in [2], in experiment [4], in experiment [5], in [9] and in experiment [6] was “inactive” throughout. The Potency entry in [7], in experiment [10] and in experiment [8] was “inactive” each time.

Take `CCN(CC)c1cccc(C)c1`: the Potency result in experiment [1], in [2], in [4], in experiment [5], in experiment [9] and in experiment [6] was “inactive” throughout. Further, the Potency result in [7], in experiment [10] and in experiment [8] was “inactive” each time.

Turning to `CCCCCCCCCCCCCCCCCO`, the activity change, negative = inhibition in experiment [1] was 1.26% [at 18.9 µM]. The values for the activity change, negative = cytotoxicity in [2], in [5] and in [10] were -7.24% [at 18.9 µM], -0.289% [at 15.8 µM] and 3.58% [at 19 µM], respectively. Moreover, the viability change, negative = cytotoxic in [4] is -8.2% [at 15.8 µM]. In addition, the figures for the activation in experiment [9] and in experiment [7] were -0.867% [at 15.8 µM] and 0.0338% [at 11.8 µM], respectively. In experiment [6], the activity, negative = inhibition was 0.827% [at 10.5 µM]. Besides, in [8], the caspase activation was 0.39% [at 19 µM].

For the molecule `Clc1ccc(C(c2ccccc2Cl)C(Cl)Cl)cc1` (stereo not given), the Potency in experiment [1] was 3.44 µM (active). For the same molecule, the Potency result in [2], in experiment [4], in [5], in [9], in [6] and in [7] was “inactive” in each case. Further, the Potency entry in experiment [10] and in experiment [8] was “inactive” in each case.

`CO[C@H]1C=CO[C@@]2(C)Oc3c(C)c(O)c4c(O)c(cc(O)c4c3C2=O)NC(=O)/C(C)=C\C=C/[C@H](C)[C@H](O)[C@@H](C)[C@@H](O)[C@@H](C)[C@H](OC(C)=O)[C@@H]1C`: the Potency entry in [1], in experiment [2], in experiment [4], in experiment [5], in [6] and in experiment [7] was “inactive” in each case. Besides, in experiment [8], the Potency result was “inactive”. For the same molecule, the Potency in experiment [10] was 48.9 µM (active).

Take `CCN1CCN(c2cc(-c3ccc(F)cc3)c3c(n2)CCCCCC3)CC1`: the activity change, negative = inhibition in experiment [1] is -13.2% [at 18.9 µM]. The activity change, negative = cytotoxicity in [2] was 1.1% [at 18.9 µM]; in experiment [5] it was -0.583% [at 15.8 µM]; in [10], 0.184% [at 19 µM]. The viability change, negative = cytotoxic in experiment [4] is 0.113% [at 15.8 µM]. In addition, the values for the activation in experiment [9] and in [7] were -2.06% [at 15.8 µM] and 0.262% [at 11.8 µM], respectively. The activity, negative = inhibition in experiment [6] is 1.24% [at 10.5 µM]. For the same molecule, the caspase activation in [8] was 0.316% [at 19 µM].

As for `CCCC(C)CCC(C)=O` (stereo not given), the Potency result in experiment [1], in experiment [2], in experiment [4], in experiment [5], in experiment [9] and in experiment [6] was “inactive” in each case. Moreover, the Potency entry in experiment [7], in experiment [10] and in experiment [8] was “inactive” throughout.
